Measured values taken from the supplement of paper PMC12067926.

Legend:
Assay in all cases: relative growth (AUC of 72 h growth curve relative to DMSO control, dAUC) (ratio); higher = more growth (less inhibition), active = hit call of the paper
Details in all cases: 20 µM;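 active = growth AUC significantly below the DMSO wells by Dunnett test; inactive = the rest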
[1] = tested on: Prolinoborus 1 (Prolinoborus fasciculus)
Procedure, shortened: (§1)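 Each chemical was tested at 20 µM (1% DMSO) in 96-well plates seeded with a 1:100 dilution of cultures grown to carrying capacity in Luria–Bertani medium. These were isolates from Icelandic stream sediments and Silwood Park soil, as well as whole sediment communities. A plate reader took A600 readings hourly over 72 h, and three biological replicates were averaged. Relative growth (dAUC) is the spline-integrated area under the growth curve relative to the mean of the DMSO controls.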

[2] = tested on: Pseudomonas 1 (Pseudomonas baetica)
Procedure, shortened: as §1

[3] = tested on: Pseudomonas 2 (Pseudomonas vancouverensis)
Procedure, shortened: as §1

[4] = tested on: Pseudomonas 3 (Pseudomonas mandelii)
Procedure, shortened: as §1

[5] = tested on: Pseudomonas 4 (Pseudomonas peli)
Procedure, shortened: as §1

[6] = tested on: Pseudomonas 5 (Pseudomonas baetica)
Procedure, shortened: as §1

[7] = tested on: Pseudomonas 6 (Pseudomonas sp.)
Procedure, shortened: as §1

[8] = tested on: Rhizobium 1 (Rhizobium herbae)
Procedure, shortened: as §1

[9] = tested on: Serratia 1 (Serratia sp. 2015-2462-01)
Procedure, shortened: as §1

[10] = tested on: Sphingomonas 2 (Sphingomonas sp.)
Procedure, shortened: as §1

Measured: relative growth

COP(=O)(NC(C)=O)SC (stereo not given)
inactive: [1] 1.03 | [2] 1.07 | [3] 1.02 | [4] 1.08 | [5] 1.02 | [6] 1.02 | [7] 1.14 | [8] 0.999 | [9] 0.992 | [10] 0.94

COP(N)(=O)SC (stereo not given)
inactive: [1] 0.972 | [2] 1.04 | [3] 0.982 | [4] 1.06 | [5] 0.995 | [6] 1.1 | [7] 1.06 | [8] 0.973 | [9] 0.965 | [10] 0.675

CC(C)(C)C(O)(CCc1ccc(Cl)cc1)Cn1cncn1 (stereo not given)
inactive: [1] 0.931 | [2] 1.15 | [3] 0.962 | [4] 1.03 | [5] 0.94 | [6] 0.979 | [7] 1.05 | [8] 0.918 | [9] 0.943 | [10] 1.06

O=C(NC(=O)c1c(F)cccc1F)Nc1ccc(Cl)cc1
inactive: [1] 0.965 | [2] 1.06 | [3] 1.01 | [4] 1.04 | [5] 1.02 | [6] 1.01 | [7] 1.05 | [8] 1.06 | [9] 0.988 | [10] 1.02

CCCCN(CCCC)SN(C)C(=O)Oc1cccc2c1OC(C)(C)C2
inactive: [1] 0.949 | [3] 1.03 | [4] 1.07 | [5] 1.01 | [6] 1.03 | [7] 1.18 | [8] 0.946 | [9] 0.977 | [10] 0.798
active: [2] 0.618

CC(C)CC(C)c1sccc1NC(=O)c1cn(C)nc1C(F)(F)F (stereo not given)
inactive: [1] 0.895 | [2] 1.11 | [3] 0.985 | [4] 1.05 | [5] 1 | [6] 1 | [7] 1.05 | [9] 0.974 | [10] 0.888
active: [8] 0.331

C#CCN1C(=O)COc2cc(F)c(N3C(=O)C4=C(CCCC4)C3=O)cc21
inactive: [1] 0.972 | [2] 1.1 | [3] 1 | [4] 1.04 | [5] 0.985 | [6] 1.05 | [7] 1.05 | [8] 0.908 | [9] 0.938 | [10] 0.959

COc1cccc(C(=O)NN(C(=O)c2cc(C)cc(C)c2)C(C)(C)C)c1C
inactive: [1] 0.981 | [2] 1.04 | [3] 1.01 | [4] 1.04 | [5] 0.987 | [6] 1.05 | [7] 1.12 | [8] 0.96 | [9] 0.934 | [10] 0.977

CSc1nc(NC(C)C)nc(NC(C)C)n1
inactive: [1] 0.989 | [2] 1.14 | [3] 1.02 | [4] 1.02 | [5] 0.949 | [6] 1.03 | [7] 1.08 | [8] 0.858 | [9] 0.983 | [10] 0.989

COCC(C)N(C(=O)CCl)c1c(C)csc1C (stereo not given)
inactive: [1] 0.925 | [2] 1.04 | [3] 0.974 | [4] 1 | [5] 0.962 | [6] 1.07 | [7] 1.15 | [8] 1.04 | [9] 0.939 | [10] 1.01

Cc1nc(N(C)C)nc(OC(=O)N(C)C)c1C
inactive: [1] 0.948 | [2] 1 | [3] 0.96 | [4] 0.978 | [5] 0.949 | [6] 0.991 | [7] 1.02 | [8] 1.22 | [9] 0.992 | [10] 0.968

Cc1cc(C(C#N)c2ccc(Cl)cc2)c(Cl)cc1NC(=O)c1cc(I)cc(I)c1O (stereo not given)
active: [1] 0.673 | [3] 0.757 | [4] 0.822 | [6] 0.844 | [9] 0.825 | [10] 0.0325
inactive: [2] 0.846 | [5] 0.883 | [7] 0.857 | [8] 0.478

CNC(=O)ON=C(C)SC
inactive: [1] 0.938 | [2] 0.876 | [3] 0.956 | [4] 0.999 | [5] 0.946 | [6] 1.02 | [7] 0.936 | [8] 1.06 | [9] 0.936 | [10] 0.978

CCNc1nc(Cl)nc(NC(C)C)n1
inactive: [1] 0.944 | [2] 0.917 | [3] 0.95 | [4] 0.996 | [5] 0.956 | [6] 1.01 | [7] 0.945 | [8] 0.995 | [9] 0.928 | [10] 1.02

Cc1c(COC(=O)[C@@H]2[C@H](/C=C(\Cl)C(F)(F)F)C2(C)C)cccc1-c1ccccc1 (racemic)
inactive: [1] 0.977 | [2] 0.975 | [3] 0.983 | [4] 0.977 | [5] 0.995 | [6] 1.01 | [7] 0.949 | [8] 0.893 | [9] 1.01 | [10] 1.07

O=C(O)c1nc(Cl)ccc1Cl
inactive: [1] 0.949 | [2] 1 | [3] 0.984 | [4] 1 | [5] 0.969 | [6] 0.971 | [7] 1.03 | [8] 1.05 | [9] 0.977 | [10] 0.931

CC[C@H](C)C1O[C@]2(C=C[C@@H]1C)C[C@@H]1C[C@@H](C/C=C(\C)[C@@H](O[C@H]3C[C@H](OC)[C@@H](O[C@H]4C[C@H](OC)[C@H](NC)[C@H](C)O4)[C@H](C)O3)[C@@H](C)/C=C/C=C3\CO[C@@H]4[C@H](O)C(C)=C[C@@H](C(=O)O1)[C@]34O)O2 (stereo not given in full)
active: [1] 0.605 | [10] 0.373
1.16: [6] | [9]
inactive: [2] 0.957 | [3] 0.971 | [4] 1.08 | [5] 0.98 | [7] 1.19 | [8] 0.8

CN/C(=N\[N+](=O)[O-])NCc1cnc(Cl)s1
inactive: [1] 0.937 | [2] 1.1 | [3] 0.964 | [4] 1.01 | [5] 0.974 | [6] 1.03 | [7] 1.09 | [8] 0.902 | [9] 0.931 | [10] 0.945

CSc1nnc(C(C)(C)C)c(=O)n1N
inactive: [1] 0.951 | [2] 0.717 | [3] 0.997 | [4] 0.984 | [5] 1.01 | [6] 0.998 | [7] 0.948 | [8] 0.958 | [9] 0.995 | [10] 0.779

N#C/N=C1\SCCN1Cc1ccc(Cl)nc1
inactive: [1] 1.03 | [2] 1.05 | [3] 1.01 | [4] 1.02 | [5] 1.03 | [6] 1 | [7] 1 | [8] 1.02 | [9] 0.986 | [10] 0.998

COP(=S)(OC)Oc1nc(Cl)c(Cl)cc1Cl
inactive: [1] 1.04 | [2] 1.06 | [3] 1.08 | [4] 1.09 | [5] 1.03 | [6] 1.06 | [7] 1.12 | [8] 0.8 | [9] 0.998 | [10] 1.06

CC(C)N1C(=O)N(c2ccccc2)CS/C1=N\C(C)(C)C
inactive: [1] 0.883 | [2] 1.05 | [3] 0.977 | [4] 1.02 | [5] 0.937 | [6] 1.03 | [7] 1.07 | [8] 0.931 | [9] 0.962 | [10] 1.05

COP(=O)(OC)OC=C(Cl)Cl
inactive: [1] 0.895 | [2] 1.08 | [3] 0.963 | [4] 1.04 | [5] 0.963 | [6] 1.01 | [7] 0.982 | [8] 1.01 | [9] 0.96 | [10] 0.823

CCNC(=O)NC(=O)/C(C#N)=N/OC
inactive: [1] 0.954 | [2] 0.924 | [3] 0.96 | [4] 0.993 | [5] 0.981 | [6] 0.986 | [7] 1.03 | [8] 1.06 | [9] 1 | [10] 0.919

Cc1cc(C2CC2)nc(Nc2ccccc2)n1
inactive: [1] 1.03 | [2] 1.11 | [3] 1 | [4] 1.03 | [5] 0.976 | [6] 0.991 | [7] 0.966 | [8] 1.06 | [9] 0.969 | [10] 0.951

CC1(C)C(C(=O)OC(C#N)c2cccc(Oc3ccccc3)c2)C1(C)C (stereo not given)
inactive: [1] 0.893 | [2] 1.08 | [3] 1 | [4] 1.04 | [5] 0.948 | [6] 1.01 | [7] 1.01 | [8] 1.05 | [9] 1 | [10] 0.98

CCCN(CCOc1c(Cl)cc(Cl)cc1Cl)C(=O)n1ccnc1
inactive: [1] 0.93 | [2] 1.07 | [3] 0.984 | [4] 1.02 | [5] 0.964 | [6] 0.997 | [7] 1.03 | [8] 0.949 | [9] 0.985 | [10] 0.993
